# Source: PubChem BioAssay (Tox21)
# Calls of active or inactive are those of the source. Calls follow the shape of the dose curve; as a rule, active = well fitted activation curve with a large enough effect in the repeat runs; inconclusive = weak or mixed curves; inactive = flat fitted curve, though single readings scatter.
# Biological target: Androgen receptor (Homo sapiens) (UniProt P10275)
# Assay: qHTS assay to identify small molecule agonists of the androgen receptor (AR) signaling pathway using the MDA cell line (AID 743040; also: nearly all actives have a fitted effect of over 20% in size)
# Conditions: MDA-kb2 AR-luc cells, MMTV luciferase, 16 h; series mostly up to 70.3 µM; activity change: at the top concentration
# Excerpt: National Center for Advancing Translational Sciences [NCATS]
# NIH Chemical Genomics Center [NCGC]
# U.S. Environmental Protection Agency [EPA]
# National Institutes of Environmental Health Sciences [NIEHS]
# National Toxicology Program [NTP]
# U.S. Food and Drug Administration [FDA]
# Androgen receptor (AR), a nuclear hormone receptor, plays a critical role in AR-dependent prostate cancer and other androgen related diseases. Endocrine disrupting chemicals (EDCs) and their interactions with steroid hormone receptors like AR may cause disruption of normal endocrine function as well as interfere with metabolic homeostasis, reproduction, developmental and behavioral functions. To identify the compounds that activate AR signaling, MDA-kb2 AR-luc cell line (from ATCC, deposited by Wilson et al.) was used to screen the Tox21 10K compound library. MDA-kb2 AR-luc cell line is human breast carcinoma cell line that was stably transfected with a luciferase reporter gene under control of the MMTV promoter containing response elements for both androgen receptor (AR) and glucocorticoid receptor (GR).
# Tox21 Assay Protocol Summary:
# MDA-kb2 AR-luc cells were dispensed at 3,000 cells/5 uL/well of culture medium into white wall/solid-bottom 1536-well plates using a Multidrop Combi (ThermoFisher Scientific, Waltham, MA) dispenser. After the assay plates were incubated at 37C and 0% CO2 for 5 h, 23 nL of compounds dissolved in DMSO, positive controls or DMSO only was transferred to the assay plate by a Pintool station (Kalypsys, San Diego, CA). The plates were incubated at 37C and 0% CO2 for 16 h. Then 4 uL of ONE-Glo reagent (Promega, Madison, WI) was added to each plate using a Bioraptr Flying Reagent Dispenser (FRD) workstation (Beckman Coulter, Indianapolis, IN, USA) and luminescence was quantified on a ViewLux (PerkinElmer, Shelton, CT) plate reader after 30 min incubation at room temperature.
# % is scaled to controls: 0 for no effect and ±100 for the full control effect; potency is read from the fitted curve at half-maximal effect.
# Sequence of Androgen receptor (Homo sapiens) (P10275 whole entry, looked up): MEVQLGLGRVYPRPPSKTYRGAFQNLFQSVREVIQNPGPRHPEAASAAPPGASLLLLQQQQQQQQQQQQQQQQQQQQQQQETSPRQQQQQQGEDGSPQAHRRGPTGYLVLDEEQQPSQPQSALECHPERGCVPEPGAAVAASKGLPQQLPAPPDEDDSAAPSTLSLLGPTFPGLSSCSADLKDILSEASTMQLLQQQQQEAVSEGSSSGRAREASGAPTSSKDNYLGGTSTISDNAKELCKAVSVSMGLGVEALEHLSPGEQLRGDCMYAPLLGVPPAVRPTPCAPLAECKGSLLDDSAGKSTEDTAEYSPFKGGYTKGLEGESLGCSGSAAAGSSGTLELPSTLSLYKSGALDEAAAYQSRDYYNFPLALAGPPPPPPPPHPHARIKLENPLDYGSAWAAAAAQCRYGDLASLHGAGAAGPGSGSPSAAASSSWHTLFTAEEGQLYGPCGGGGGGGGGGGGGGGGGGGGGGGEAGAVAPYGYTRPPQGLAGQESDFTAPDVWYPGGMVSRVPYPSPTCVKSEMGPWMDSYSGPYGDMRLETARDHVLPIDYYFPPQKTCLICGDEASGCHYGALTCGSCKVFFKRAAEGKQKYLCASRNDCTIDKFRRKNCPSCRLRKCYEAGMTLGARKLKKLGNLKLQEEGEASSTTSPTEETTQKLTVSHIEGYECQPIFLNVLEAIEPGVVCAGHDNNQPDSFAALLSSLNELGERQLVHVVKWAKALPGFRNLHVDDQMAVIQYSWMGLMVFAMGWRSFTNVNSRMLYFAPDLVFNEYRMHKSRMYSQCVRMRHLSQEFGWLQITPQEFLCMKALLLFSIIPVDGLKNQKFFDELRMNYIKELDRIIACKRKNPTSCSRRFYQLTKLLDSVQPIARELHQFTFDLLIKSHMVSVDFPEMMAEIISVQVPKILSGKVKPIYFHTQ
SMILES,activity change,Potency
CO[C@@H]1[C@H](OC(=O)NC(=O)CCl)CC[C@]2(CO2)[C@H]1[C@@]1(C)O[C@@H]1CC=C(C)C,"-3.13% [at 32.5 µM, active compounds read high] (inactive)",–
COC(C)(C)CCC[C@H](C)C/C=C/C(C)=C/C(=O)OC(C)C,-2.57% (inactive),–
CCCCN(N=O)C(=N)N[N+](=O)[O-],"-1.89% [at 95 µM, active compounds read high] (inactive)",–
O=S1OC[C@@H]2[C@H](CO1)[C@]1(Cl)C(Cl)=C(Cl)[C@@]2(Cl)C1(Cl)Cl (stereo not given in full),-5.82% (inactive),–
Nc1ccc([N+](=O)[O-])cc1[N+](=O)[O-],-0.0388% (inactive),–
O=C(NC(=O)c1c(F)cccc1F)Nc1cc(Cl)c(Oc2ncc(C(F)(F)F)cc2Cl)c(Cl)c1,-8.03% (inactive),–
CC(=O)NC1CCSC1=O (stereo not given),–,inactive
COP(=S)(OC)Oc1ccc([N+](=O)[O-])cc1Cl,-1.64% (inactive),–
II,-0.0139% (inactive),–
CO/N=C(/C(=O)OC)c1ccccc1COc1ccccc1C,-10.4% (inactive),–
C=CCOC(C)=O,-3.07% (inactive),–
O=C(CCl)c1ccc(Cl)cc1Cl,–,inactive
N#CCC#N,-0.626% (inactive),–
Cc1ccccc1C(=O)Nc1cccc(OC(C)C)c1,0.236% (inactive),–
O=NN1CCCCCC1,-0.794% (inactive),–
c1ccc(C2CC2)c(OCC2=NCCN2)c1,-1.91% (inactive),–
NS(=O)(=O)C(F)(F)C(F)(F)C(F)(F)C(F)(F)C(F)(F)C(F)(F)C(F)(F)C(F)(F)F,-7.24% (inactive),–
Brc1ccccc1,3.59% (inactive),–
COP(=O)(OC)O/C(=C/Cl)c1cc(Cl)c(Cl)cc1Cl,"-8.28% [at 95 µM, active compounds read high] (inactive)",–
CCOP(=S)(OCC)Oc1cc(Cl)c(Br)cc1Cl,-3.53% (inactive),–

SMILES,activity change,Potency
Cc1ccc2ccccc2c1,-3.18% (inactive),–
C[C@@H]1CC[C@H]2[C@@H](C)C(=O)O[C@@H]3O[C@@]4(C)CC[C@@H]1[C@]32OO4,-8.26% (inactive),–
COP(=S)(OC)Oc1cc(Cl)c(I)cc1Cl,1.69% (inactive),–
CCCCCCCCCCOC(=O)c1ccccc1C(=O)OCCCCCCCCCC,-0.679% (inactive),–
c1cc2ccc3cccc4ccc(c1)c2c34,"3.69% [at 95 µM, active compounds read high] (inactive)",–
O=[N+]([O-])C(Br)(CO)CO,–,inactive
Cc1cc(=O)[nH]o1,"1.43% [at 95 µM, active compounds read high] (inactive)",–
C[N+](C)(C)CCCl,"0.917% [at 95 µM, active compounds read high] (inactive)",–
Cl/C=C\C[N+]12CN3CN(CN(C3)C1)C2,0.436% (inactive),–
O=C(C(Cl)(Cl)Cl)C(Cl)(Cl)Cl,"0.0943% [at 95 µM, active compounds read high] (inactive)",–
C=CC(=O)NCNC(=O)C=C,23.3% (inactive),–
C/C(=C\c1ccccc1)[N+](=O)[O-],-12.5% (inactive),–
IC(I)=C(I)I,-1.95% (inactive),–
COP(=S)(Oc1cc(Cl)c(Br)cc1Cl)c1ccccc1 (stereo not given),-3.28% (inactive),–
COC(=O)C(C)N(C(=O)Cc1ccccc1)c1c(C)cccc1C (stereo not given),-6.7% (inactive),–
CCOC(=O)COc1cc(-c2nn(C)c(OC(F)F)c2Cl)c(F)cc1Cl,0.103% (inactive),–
OC(c1ccc(Cl)cc1)(c1ccc(Cl)cc1)c1cccnc1,-9.68% (inactive),–
BrCC(Br)C1CCC(Br)C(Br)C1 (stereo not given),–,1360 nM (active)
NCCCNCCCN,"-5.03% [at 95 µM, active compounds read high] (inactive)",–
O=C(Nc1ccccc1)Nc1ccnc(Cl)c1,-10.9% (inactive),–
